Whole data set: some 140,000 sequences, median “enrichment ratio after two sorts for PhoP signalling” near 0, cut for the highest 2% near 11. Only a selection was taken, and the highest values are over-represented in it overall. Bounds are passed on as bounds.

The results in this text go back to a collection of fitness landscapes (doi:10.1126/science.1257360).

The labels stand for the following.
B1: PhoQ; a variant is named by its letters at X, in order, P23837 (parent)
chain: MKKLLRLFFPLSLRVRFLLATAAVVLVLSLAYGMVALIGYSVSFDKTTFRLLRGESNLFYTLAKWENNKLHVELPENIDKQSPTMTLIYDENGQLLWAQRDVPWLMKMIQPDWLKSNGFHEIEADVNDTSLLLSGDHSIQQQLQEVREDDDDAEMTHSVAVNVYPATSRMPKLTIVVVDTIPVELKSSYMVWSWFIYVLSANLLLVIPLLWVAAWWSLRPIEALAKEVRELEEHNRELLNPATTRELTSLVRNLNRLLKSERERYDKYRTTLTDLTHSLKTPLXXLQXXLRSLRSEKMSVSDAEPVMLEQISRISQQIGYYLHRASMRGGTLLSRELHPVAPLLDNLTSALNKVYQRKGVNISLDISPEISFVGEQNDFVEVMGNVLDNACKYCLEFVEISARQTDEHLYIVVEDDGPGIPLSKREVIFDRGQRVDTLRPGQGVGLAVAREITEQYEGKIVAGESMLGGARMEVIFGRQHSAPKDE

Variants of B1 are the subject of this assay. Nature of the assay: enrichment ratio after two sorts for PhoP signalling (ratio (wild type AVST 3.29)); higher = more functional. As to conditions: with PhoP (E. coli).
Take TAMS: the enrichment ratio came to 7.61.

As for TAMV, the enrichment ratio worked out at 14.2.

Regarding TAVA, the enrichment ratio is not above 0.25.

TAQF: the enrichment ratio turned out to be 14.

Take KVFQ: the enrichment ratio is not above 0.25.

On to TFVR, for which the enrichment ratio is not above 0.25.

Turning to QGQK, the enrichment ratio was not above 0.25.

PHIC: the enrichment ratio was not above 0.25.

Regarding NSGR, the enrichment ratio was not above 0.25.

For the variant SWSS, the enrichment ratio is not above 0.25.

Consider AQVW, for which the enrichment ratio is not above 0.25.

Take THPY: the enrichment ratio is not above 0.25.

As for TAWV, the enrichment ratio stood at 12.8.

As to YAMF, the enrichment ratio was not above 0.25.

For the variant KAAF, the enrichment ratio was not above 0.25.

As to TAWI, the enrichment ratio is 10.7.

For IAMF, the enrichment ratio is not above 0.25.

As for TAMF, the enrichment ratio came to 19.6.

As for TAAF, the enrichment ratio was found to be 18.4.

Consider TAVK, for which the enrichment ratio is not above 0.25.

Turning to NAAF, the enrichment ratio was not above 0.25.

As for DPRG, the enrichment ratio is not above 0.25.

For GCCQ, the enrichment ratio came out at 8.03.

NNVY: the enrichment ratio is not above 0.25.

On to MPPF, for which the enrichment ratio is not above 0.25.

Regarding QTGS, the enrichment ratio amounted to 0.628.

In the case of SDDV, the enrichment ratio came out at 0.265.

Take WLTS: the enrichment ratio was not above 0.25.

Regarding AVTG, the enrichment ratio was found to be 11.3.

Turning to AVSI, the enrichment ratio is 13.1.

On to AVCA, for which the enrichment ratio was determined as 6.97.

As for AVVG, the enrichment ratio was 11.2.

With AVMG, the enrichment ratio is 2.13.

Regarding AVDH, the enrichment ratio is not above 0.25.

Regarding HSNG, the enrichment ratio is not above 0.25.

For ERPM, the enrichment ratio was not above 0.25.

As for QHPH, the enrichment ratio was not above 0.25.

In the case of TVDY, the enrichment ratio is not above 0.25.

For QVDY, the enrichment ratio stood at 11.3.

Consider QLNM, for which the enrichment ratio is not above 0.25.

Regarding LPHC, the enrichment ratio is not above 0.25.

For the variant QVDN, the enrichment ratio came out at 11.3.

Consider LNHC, for which the enrichment ratio is not above 0.25.

Regarding QLDN, the enrichment ratio is not above 0.25.

With QVDS, the enrichment ratio is 1.54.

Take QLCK: the enrichment ratio is not above 0.25.

LVHC: the enrichment ratio was determined as 15.

Turning to FVDN, the enrichment ratio is not above 0.25.

For QLWM, the enrichment ratio turned out to be 12.6.

For LLFG, the enrichment ratio is not above 0.25.

Regarding YKSC, the enrichment ratio is not above 0.25.

On to GCVC, for which the enrichment ratio was not above 0.25.

Turning to HYNH, the enrichment ratio is not above 0.25.

For QSDS, the enrichment ratio was 20.8.

As to QSDA, the enrichment ratio came to 7.1.

With QSDH, the enrichment ratio stood at 18.9.

Take QADS: the enrichment ratio came out at 3.89.

In the case of QADY, the enrichment ratio was 11.7.

As for KSDH, the enrichment ratio is not above 0.25.

In the case of QRWG, the enrichment ratio was not above 0.25.

Regarding QSDK, the enrichment ratio was not above 0.25.

For KADY, the enrichment ratio was not above 0.25.

Take QPWG: the enrichment ratio is not above 0.25.

Take QSWG: the enrichment ratio is 18.

For QEDH, the enrichment ratio was not above 0.25.

In the case of QIRT, the enrichment ratio was not above 0.25.

In the case of QYHW, the enrichment ratio was not above 0.25.

With CPHF, the enrichment ratio was not above 0.25.

As to NKSG, the enrichment ratio is not above 0.25.

In the case of VAGL, the enrichment ratio is 1.62.

RRLA: the enrichment ratio is not above 0.25.

For QEAM, the enrichment ratio was not above 0.25.

Consider QSGV, for which the enrichment ratio is 3.83.

For the variant KNHV, the enrichment ratio is not above 0.25.

Take QSAM: the enrichment ratio turned out to be 14.5.

Consider QSDI, for which the enrichment ratio worked out at 14.8.

In the case of QSHF, the enrichment ratio was determined as 9.45.

As for QAAM, the enrichment ratio is not above 0.25.

As for QSHI, the enrichment ratio was determined as 15.9.

Take KSHI: the enrichment ratio is not above 0.25.

For QSHV, the enrichment ratio is 11.3.

Consider KSDI, for which the enrichment ratio is not above 0.25.

Consider QPDI, for which the enrichment ratio is not above 0.25.

In the case of SNHK, the enrichment ratio is not above 0.25.

In the case of ELHR, the enrichment ratio is not above 0.25.

For RESM, the enrichment ratio is not above 0.25.

In the case of NKRK, the enrichment ratio is not above 0.25.

In the case of MWRP, the enrichment ratio was not above 0.25.

With GFQI, the enrichment ratio is not above 0.25.

As for NFAP, the enrichment ratio was not above 0.25.

Regarding QSCK, the enrichment ratio is not above 0.25.

Take QSWA: the enrichment ratio was determined as 14.9.

On to QSGD, for which the enrichment ratio was not above 0.25.

As for QSRM, the enrichment ratio was not above 0.25.

Consider QSPM, for which the enrichment ratio was not above 0.25.

For QRWA, the enrichment ratio was not above 0.25.

Consider QSWI, for which the enrichment ratio turned out to be 21.7.

Regarding QSLA, the enrichment ratio is not above 0.25.

QPWA: the enrichment ratio was not above 0.25.

Take QSGM: the enrichment ratio is 21.6.

For the variant QSTH, the enrichment ratio is not above 0.25.

Consider QSWM, for which the enrichment ratio amounted to 11.9.

For the variant WMFH, the enrichment ratio is not above 0.25.

As to WHID, the enrichment ratio is not above 0.25.

For WSCR, the enrichment ratio was not above 0.25.

Take TVMI: the enrichment ratio is 1.87.

In the case of WGFP, the enrichment ratio is not above 0.25.

HKEM: the enrichment ratio is not above 0.25.

ESDT: the enrichment ratio was not above 0.25.

Turning to QSHQ, the enrichment ratio was 22.4.

Turning to QSWY, the enrichment ratio stood at 7.32.

For QYWI, the enrichment ratio is not above 0.25.

On to QSDY, for which the enrichment ratio is 14.5.

In the case of KSNM, the enrichment ratio is not above 0.25.

Consider QENM, for which the enrichment ratio is not above 0.25.

Regarding QSNM, the enrichment ratio was found to be 13.1.

Turning to QSHP, the enrichment ratio is not above 0.25.

For the variant QSTD, the enrichment ratio was not above 0.25.

Take QYMG: the enrichment ratio is not above 0.25.

In the case of QYWG, the enrichment ratio came out at 16.3.

As to KSDY, the enrichment ratio was not above 0.25.

For HQNG, the enrichment ratio is not above 0.25.

FDDI: the enrichment ratio is not above 0.25.

On to SMYF, for which the enrichment ratio is not above 0.25.

On to YYYI, for which the enrichment ratio is not above 0.25.

With FAGN, the enrichment ratio is not above 0.25.

Turning to ICGK, the enrichment ratio is not above 0.25.

In the case of IRTW, the enrichment ratio is not above 0.25.

On to QRHC, for which the enrichment ratio was not above 0.25.

On to KSDM, for which the enrichment ratio was not above 0.25.

Consider QPDM, for which the enrichment ratio was not above 0.25.

With QSWD, the enrichment ratio was 22.4.

Consider QGDM, for which the enrichment ratio stood at 27.5.

For QRWD, the enrichment ratio was not above 0.25.

For the variant QLHC, the enrichment ratio is 21.3.

In the case of QPWD, the enrichment ratio was not above 0.25.

On to QSDM, for which the enrichment ratio was 13.7.

On to QVHC, for which the enrichment ratio was not above 0.25.

With FFDM, the enrichment ratio is not above 0.25.

For QGGM, the enrichment ratio is 4.35.

Regarding WGMH, the enrichment ratio was not above 0.25.

In the case of ANRC, the enrichment ratio is not above 0.25.

Consider KGAG, for which the enrichment ratio is not above 0.25.

Regarding TIPQ, the enrichment ratio is not above 0.25.

On to PTHR, for which the enrichment ratio was not above 0.25.

Turning to TEAL, the enrichment ratio was 14.7.

On to QRAL, for which the enrichment ratio is not above 0.25.

Consider NEAL, for which the enrichment ratio was not above 0.25.

As to MEAL, the enrichment ratio came out at 8.16.

For TAAL, the enrichment ratio was found to be 11.4.

TGAL: the enrichment ratio is 15.9.

As to GGAL, the enrichment ratio is 4.27.

On to RGAL, for which the enrichment ratio is 0.701.

Take MGAL: the enrichment ratio is 15.5.

Take NGAL: the enrichment ratio is not above 0.25.

Regarding NAAL, the enrichment ratio is not above 0.25.

In the case of KAAL, the enrichment ratio is 1.81.
